A short description of assay [1]: qHTS assay to identify small molecule antagonists of the glucocorticoid receptor (GR) signaling pathway - cell viability counter screen (AID 720693; also: nearly all actives have a fitted effect of over 55% in size). (In general: Quantitative high-throughput screening tests each substance at several concentrations.)
Assay [2] in a line: qHTS assay for identifying genotoxic compounds that show differential cytotoxicity against isogenic chicken DT40 cell lines with known DNA damage response pathways - wild type cell line (AID 743012). Also: nearly all actives have a fitted effect of over 60% in size. Also: potency is read from the fitted curve at half-maximal effect. An outline of the steps: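 CellTiter-Glo luminescence readout of viability in wild type DT40 cells after 40 h compound exposure at 37 C/5% CO2; 300 cells/well; reagent incubated 30 min at room temperature before reading.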

Assay [3] is described as follows: qHTS assay for identifying genotoxic compounds that show differential cytotoxicity against isogenic chicken DT40 cell lines with known DNA damage response pathways - Rev3 mutant cell line (AID 743014). Also: nearly all actives have a fitted effect of over 55% in size. Also: potency is read from the fitted curve at half-maximal effect.
The nature of assay [4]: qHTS assay for identifying genotoxic compounds that show differential cytotoxicity against isogenic chicken DT40 cell lines with known DNA damage response pathways - Rad54/Ku70 mutant cell line (AID 743015). Also: nearly all actives have a fitted effect of over 60% in size. Also: potency is read from the fitted curve at half-maximal effect.
A short description of assay [5]: qHTS assay to identify small molecule antagonists of the androgen receptor (AR) signaling pathway - cell viability counter screen (AID 743033; also: nearly all actives have a fitted effect of over 45% in size; also: potency is read from the fitted curve at half-maximal effect).
Assay [6] addresses Androgen receptor (Homo sapiens) (UniProt P10275). In words: qHTS assay to identify small molecule antagonists of the androgen receptor (AR) signaling pathway (AID 743035; active = well fitted inhibition curve with a large enough effect in the signal ratio in the repeat runs, not every such curve was filed as active; the % refers to the signal ratio). An outline of the steps: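 AR-bla HEK293 reporter cells; 4 h settle at 37C/5% CO2; compound + R1881 agonist, 16 h at 37C; LiveBLAzer B/G FRET substrate 2 h RT; fluorescence intensity read. qHTS format.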
Assay [7] has the same target. In words: qHTS assay to identify small molecule agonists of the androgen receptor (AR) signaling pathway using the MDA cell line (AID 743040; also: nearly all actives have a fitted effect of over 20% in size; also: potency is read from the fitted curve at half-maximal effect). An outline of the steps: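 Luciferase read-out, ONE-Glo, 30 min RT. Cells: MDA-kb2 AR-luc, MMTV promoter with AR and GR response elements. Compound exposure 16 h, 37C, 0% CO2, after 5 h pre-incubation. qHTS agonist mode.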
Assay [8] in a line: qHTS assay to identify small molecule antagonists of the androgen receptor (AR) signaling pathway using the MDA cell line - cell viability counter screen (AID 743041; also: nearly all actives have a fitted effect of over 45% in size). An outline of the steps: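 Cytotoxicity counter screen: MDA-kb2 AR-luc cells, compound + R1881, 16 h, 37C, 0% CO2; CellTiter-Fluor added at 15.5 h, fluorescence read after 30 min.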
For assay [9], the target named is Androgen receptor (Homo sapiens) (UniProt P10275). Briefly: qHTS assay to identify small molecule antagonists of the androgen receptor (AR) signaling pathway using the MDA cell line (AID 743042; also: nearly all actives have a fitted effect of over 55% in size). Put shortly: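 MDA-kb2 breast carcinoma cells carrying MMTV-luciferase (AR/GR responsive) were co-treated with compounds and the agonist R1881 for 16 h at 37C. Inhibition read as ONE-Glo luminescence; CellTiter-Fluor fluorescence measured in parallel for cytotoxicity.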
Chain of Androgen receptor (Homo sapiens) (P10275 whole entry, looked up): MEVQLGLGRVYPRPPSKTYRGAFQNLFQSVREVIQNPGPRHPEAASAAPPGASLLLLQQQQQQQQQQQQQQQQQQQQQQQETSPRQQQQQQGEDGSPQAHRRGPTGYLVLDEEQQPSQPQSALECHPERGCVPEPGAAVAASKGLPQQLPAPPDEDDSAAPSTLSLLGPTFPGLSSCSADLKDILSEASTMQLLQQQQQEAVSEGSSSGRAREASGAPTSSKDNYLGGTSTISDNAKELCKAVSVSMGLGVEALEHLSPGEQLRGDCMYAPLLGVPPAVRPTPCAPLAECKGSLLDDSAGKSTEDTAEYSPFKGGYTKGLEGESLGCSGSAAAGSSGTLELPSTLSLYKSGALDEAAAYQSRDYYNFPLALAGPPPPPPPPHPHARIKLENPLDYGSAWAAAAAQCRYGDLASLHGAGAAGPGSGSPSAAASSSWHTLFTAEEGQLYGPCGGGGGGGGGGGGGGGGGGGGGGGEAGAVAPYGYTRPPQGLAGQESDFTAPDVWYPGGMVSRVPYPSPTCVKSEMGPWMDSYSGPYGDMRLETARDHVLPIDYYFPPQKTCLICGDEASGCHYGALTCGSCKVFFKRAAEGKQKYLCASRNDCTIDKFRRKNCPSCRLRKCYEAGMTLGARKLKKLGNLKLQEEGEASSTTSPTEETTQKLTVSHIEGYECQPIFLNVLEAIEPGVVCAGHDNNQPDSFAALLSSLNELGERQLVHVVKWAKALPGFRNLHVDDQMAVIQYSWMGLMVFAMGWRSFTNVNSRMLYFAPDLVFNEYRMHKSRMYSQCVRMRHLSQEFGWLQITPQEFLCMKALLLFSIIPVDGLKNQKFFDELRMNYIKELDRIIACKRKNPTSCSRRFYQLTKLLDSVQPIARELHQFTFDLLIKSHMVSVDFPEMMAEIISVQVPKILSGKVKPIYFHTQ

Assay [10] has the same target. Briefly: qHTS assay to identify small molecule agonists of the androgen receptor (AR) signaling pathway (AID 743036; active = well fitted activation curve with a large enough effect in the signal ratio in the repeat runs, with a control signal flat, not every such curve was filed as active; the % refers to the signal ratio). An outline of the steps:
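Activation was read as beta-lactamase FRET signal from LiveBLAzer B/G substrate, added for 2 h at room temperature. Before that, GeneBLAzer AR-UAS-bla GripTite (HEK293) cells had 16 h compound exposure at 37C.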

Where “and” joins values, the source holds several entries; their conditions need not be identical. Equal values may be shown once. Values without a mark were called inactive. Results filed as inconclusive are left out. Calls of active or inactive are those of the source. Unless noted, calls follow the shape of the dose curve; as a rule, active = well fitted curve in the direction sought with a large enough effect in the repeat runs; inconclusive = weak or mixed curves; inactive = no such curve, though single readings can be large; an effect the other way counts as inactive or inconclusive.

For the compound `NC(=O)COCCN1CCN(C(c2ccccc2)c2ccc(Cl)cc2)CC1` (configuration not stated), the outcome in assay [1] and in assay [6] was inactive. Besides, the Potency in [2] was 33.5 µM (active); in [3], 8.41 µM (active); in [4], 26.6 µM (active). The Potency entry in assay [5], in assay [7], in assay [8] and in [9] was “inactive” each time.
As for `NCCCNCCSP(=O)(O)O`, the call in [1] was inactive. Moreover, the Potency result in [2], in assay [3], in assay [4] and in assay [5] was “inactive” throughout.
Consider `CCOC(C)(C)C`, for which the compound was classed as inactive in [1]. Besides, the Potency result in assay [2], in assay [3], in assay [4] and in assay [5] was “inactive” each time.
For `CC(C)(C)c1ccc(O)c(O)c1`, the compound was classed as inactive in assay [1]. The Potency in [2] is 17.8 µM (active) and 6.11 µM (active); in [3] it was 12.6 µM (active) and 7.27 µM (active); in assay [4], 12.6 µM (active) and 10.5 µM (active). Further, in [5], the Potency result is “inactive”.
For `Brc1c(NC2=NCCN2)ccc2nccnc12`, in assay [1], the result was inactive. For the same compound, the Potency result in [2] and in assay [3] was “inactive” in each case.
Take `CCN1CCC[C@H]1CNC(=O)c1cc(S(N)(=O)=O)ccc1OC`: the compound was called inactive in [1], in assay [6] and in assay [10]. The Potency entry in [2], in [3], in assay [4], in [5], in assay [7] and in assay [8] was “inactive” each time. Moreover, the Potency result in assay [9] was “inactive”.
Turning to `CC1(C)C(O)C(C)(C)C1O` (configuration not stated), the compound was classed as inactive in assay [1] and in assay [6]. Moreover, the Potency entry in assay [2], in [3], in assay [4], in assay [5], in assay [7] and in [8] was “inactive” in each case. The Potency result in assay [9] is “inactive”.
As for `CCSC(=O)N(CC(C)C)CC(C)C`, the call in assay [1], in assay [6] and in [10] was inactive. The Potency result in assay [2], in [3], in assay [4], in assay [5], in assay [7] and in assay [8] was “inactive” throughout. Besides, in assay [9], the Potency entry is “inactive”.
In the case of `CC(=O)OCC(=O)[C@@]1(O)CCC2C3CCC4=CC(=O)CC[C@]4(C)C3[C@@H](O)C[C@@]21C` (some centres not stated), the compound was called inactive in [1]. The Potency result in [2], in [3], in [4] and in assay [5] was “inactive” throughout.
`COc1ccccc1OCC(O)CN1CCN(CC(=O)Nc2c(C)cccc2C)CC1` (configuration not stated): in assay [1], the result was inactive. Further, the Potency entry in assay [2], in [3], in assay [4] and in [5] was “inactive” throughout.
For `CC(=O)Nc1ccc(S(N)(=O)=O)cc1`, the call in [1], in [6] and in assay [10] was inactive. For the same compound, the Potency result in assay [2], in [3], in assay [4], in [5], in [7] and in assay [8] was “inactive” in each case. For the same compound, in assay [9], the Potency result is “inactive”.
As to `CN(C)CCCN1c2ccccc2CCc2ccc(Cl)cc21`, in assay [1], the result was inactive. Further, the Potency in [2] is 7.5 µM (active) and 6.11 µM (active); in [3], 7.5 µM (active) and 6.86 µM (active); in assay [4] it was 9.44 µM (active) and 7.7 µM (active); in assay [5], 24.5 µM (active).
Consider `COCCCOCCCOC`, for which the outcome in [1] was inactive. Besides, the Potency entry in assay [2], in assay [3], in assay [4] and in assay [5] was “inactive” throughout.
For the compound `CCCN(CCC)CCc1cccc2c1CC(=O)N2`, the compound was classed as inactive in assay [1]. Also, the Potency result in assay [2], in assay [3], in assay [4] and in assay [5] was “inactive” throughout.
On to `CC(=O)OCC(CCn1cnc2cnc(N)nc21)COC(C)=O`, for which the call in [1], in assay [6] and in [10] was inactive. Further, the Potency entry in assay [2], in assay [3], in assay [4], in assay [5], in assay [7] and in assay [8] was “inactive” throughout. For the same compound, the Potency entry in [9] was “inactive”.
In the case of `CCCCOCCOCCOCc1cc2c(cc1CCC)OCO2`, the outcome in [1], in [6] and in assay [10] was inactive. Moreover, the Potency is 24.6 µM (active) in assay [2] and 34.7 µM (active) in assay [4]. Moreover, the Potency result in [3], in [5], in [7], in assay [8] and in [9] was “inactive” each time.
For `CC(C)(C)c1nnc(NS(=O)(=O)c2ccccc2)s1`, the compound was classed as inactive in assay [1]. Besides, the Potency entry in assay [2], in assay [3], in assay [4] and in [5] was “inactive” in each case.
As to `CCCCC/C=C\CCC=O`, the result in [1] and in assay [6] was inactive. In addition, the Potency result in assay [2], in assay [3], in [4], in assay [5] and in assay [8] was “inactive” in each case.
On to `Cn1cc(S(C)=O)c(=O)c2ccc(F)cc21` (configuration not stated), for which, in assay [1], the result was inactive. In addition, the Potency entry in assay [2], in [3], in assay [4] and in assay [5] was “inactive” each time.
Turning to `COc1ccc2c(c1)c(CC(=O)OCC(=O)O)c(C)n2C(=O)c1ccc(Cl)cc1`, the compound was called inactive in [1] and in assay [6]. Further, the Potency result in [2], in [3], in assay [4], in [5], in assay [7] and in [9] was “inactive” in each case.
As for `CC(C(=O)O)c1ccc(CC2CCCC2=O)cc1` (configuration not stated), the call in assay [1] was inactive. Further, the Potency entry in [2], in [3], in assay [4] and in [5] was “inactive” each time.
Regarding `c1ccc(CC2=NCCN2)cc1`, the compound was classed as inactive in assay [1]. The Potency result in [2], in assay [3] and in assay [4] was “inactive” throughout.
On to `Nc1c2c(nc3ccccc13)CCCC2O` (configuration not stated), for which the outcome in assay [1] was inactive. Further, the Potency result in assay [2], in [3], in assay [4] and in assay [5] was “inactive” throughout.
Consider `CCCCNC(=O)NCCCC`, for which the outcome in assay [1] and in assay [6] was inactive. Moreover, the Potency result in assay [2], in assay [3], in assay [4], in assay [5], in [7] and in [9] was “inactive” throughout.
Turning to `O=C1CC2CC1C1CCCC21` (configuration not stated), the compound was classed as inactive in assay [1], in assay [6] and in assay [10]. Also, the Potency result in [2], in assay [3], in assay [4], in [5], in assay [8] and in assay [9] was “inactive” throughout. In assay [7], the Potency was 54.5 µM (active).
Regarding `Oc1ccc(C2CNCCc3c2cc(O)c(O)c3Cl)cc1` (configuration not stated), in [1], the result was inactive. In addition, the Potency result in [2], in assay [3], in [4] and in assay [5] was “inactive” throughout.
Take `C=C(C)C(=O)OCCCCCCCC(C)C`: the result in [1], in assay [6] and in [10] was inactive. Further, the Potency result in [2], in [3], in assay [4], in assay [5], in [7] and in assay [9] was “inactive” each time.
